According to PubChem BioAssay (Tox21):
Where “and” joins values, the source holds several entries; their conditions need not be identical. Equal entries are not always repeated. Results filed as inconclusive are left out. Where a call stands in place of a potency, no number is given. The source holds several records for some structures; these can differ, active in one and inactive in another. Calls of active or inactive are those of the source. Calls follow the shape of the dose curve; as a rule, active = well fitted cell-killing curve with a large enough effect in the repeat runs; inconclusive = weak or mixed curves, or effect the other way; inactive = flat fitted curve, though single readings scatter.

Assay: qHTS assay to identify small molecule antagonists of the androgen receptor (AR) signaling pathway using the MDA cell line in the presence of 0.5 nM R1881 - cell viability counter screen (AID 1259242); also: nearly all actives have a fitted effect of over 45% in size
Conditions: MDA-kb2 viability, CellTiter-Fluor protease fluorescence, 16 h; series mostly up to 92.4 µM
Text: U.S. Tox21 Program National Center for Advancing Translational Sciences [NCATS] NIH Chemical Genomics Center [NCGC] U.S. Environmental Protection Agency [EPA] National Institutes of Environmental Health Sciences [NIEHS] National Toxicology Program [NTP] U.S. Food and Drug Administration [FDA] Tox21 Assay Overview: Androgen receptor (AR) is an important member of the nuclear receptor family. Its signaling plays a critical role in AR-dependent prostate cancer and other androgen related diseases. Considerable attention has been given in the past decades to develop methods to study and screen for the environmental chemicals that have the potential to interfere with metabolic homeostasis, reproduction, developmental and behavioral functions. Therefore AR binding assay for screening androgen antagonists can be used to identify potential endocrine disruptors. MDA-kb2 cells (from ATCC, deposited by Wilson et al.) were used to screen for AR inhibitors against Tox21 compound libraries. These cells are human breast carcinoma cells that were stably transfected with a luciferase reporter gene under control of the MMTV promoter that contains response elements for both androgen receptor (AR) and glucocorticoid receptor (GR). The current screening for identification of AR inhibitors against Tox21 libraries used lower concentration of (0.5 nM) R1881 as a stimulator. The cytotoxicity of the Tox21 compound libraries against MDA-kb2 cell line was tested by measuring live-cell protease activity using CellTiter-Fluor assay in the same wells.
Tox21 Assay Protocol Summary: MDA-kb2 cells (cells cultured without CO2) were dispensed at 3,000 cells/well in 4 uL of culture medium into white wall/solid-bottom 1536-well plates (Corning Life Sciences, Corning, NY) using a Multidrop Combi (ThermoFisher Scientific, Waltham, MA) dispenser. After the assay plates were incubated at a 37C and 0% CO2 for 5 hr, 23 nL of compounds dissolved in DMSO, positive controls or DMSO only was transferred to the assay plate by a Pintool station (Kalypsys, San Diego, CA). The transfer of compounds was followed by the addition of 1 uL of 0.5 nM (final concentration) agonist (R1881)/culture medium using a Flying Reagent Dispenser (FRD, Aurora Discovery, San Diego, CA). The plates were incubated at 37C and 0% CO2 for 16 hr. For cytotoxicity assay, 1 uL of CellTiter-Fluor reagent (Promega Corporation, Madison, WI) was added to each well using the FRD and after 30 min incubation at 37C and 0% CO2, The fluorescence intensity was measured using ViewLux plate reader (PerkinElmer, Shelton, CT).
Potency is read from the fitted curve at half-maximal effect.

| Structure (SMILES) | Potency |
| --- | --- |
| C=C1CC[C@H](O)CC1=C/C=C1\CCC[C@]2(C)[C@@H]([C@H](C)/C=C/[C@H](C)C(C)C)CC[C@@H]12 | inactive |
| Cc1cc(=O)[nH]c(C(C)C)n1 | inactive |
| O=S(=O)(O)CCS | inactive |
| CCOC(=O)/C=C\C(=O)OCC | inactive |
| NCCNCCNCCNCCN | inactive |
| CCCCC(CC)COC(C)=O (stereo not given) | inactive |
| CCCCOCCOCCOC(=O)CCCCC(=O)OCCOCCOCCCC | inactive |
| CC1COc2ccccc2N1C(=O)C(Cl)Cl (stereo not given) | inactive |
| OCC1CCCO1 (stereo not given) | inactive |
| Cc1cc(O)c2c(c1)C(=O)c1cc(O)cc(O)c1C2=O | inactive and 48.6 µM (active) |
| CC(C)(C)C1CCC(O)CC1 (stereo not given) | inactive |
| C=C(C#N)C(=O)OCC | inactive |
| NCCc1ccc(O)c(O)c1 | inactive |
| CS(=O)(=O)c1ccc([C@@H](O)[C@@H](CO)NC(=O)C(Cl)Cl)cc1 | inactive |
| Cc1cc(O)cc(C)c1Cl | inactive |
| CCC(=O)O | inactive |
| CCCCC(CC)COC(=O)/C=C\C(=O)OCC(CC)CCCC (stereo not given) | inactive |
| Cc1cc(NS(=O)(=O)c2ccc(N)cc2)no1 | inactive |
| CCOC(=O)[C@H](CCc1ccccc1)N[C@@H](C)C(=O)N1Cc2ccccc2C[C@H]1C(=O)O | inactive |
| O=Nc1ccc(O)cc1 | inactive |

| Structure (SMILES) | Potency |
| --- | --- |
| NS(=O)(=O)c1cc2c(cc1Cl)NC=NS2(=O)=O | inactive |
| CC(C)(N=C=O)c1cccc(C(C)(C)N=C=O)c1 | inactive |
| Clc1cc(Cl)c(Cl)cc1Cl | inactive |
| CS(=O)(=O)Nc1ccc([N+](=O)[O-])cc1Oc1ccccc1 | inactive |
| COC(=O)Nc1nc2ccc(Sc3ccccc3)cc2[nH]1 | inactive |
| OC[C@@H](O)[C@@H](O)[C@H](O)[C@@H](O)CO | inactive |
| O=[N+]([O-])C(CO)(CO)CO | inactive |
| CCCCOCCO | inactive |
| OC1CCCC1 | inactive |
| CC(=O)[C@@]1(O)CC[C@H]2[C@@H]3CCC4=CC(=O)CC[C@]4(C)[C@H]3CC[C@@]21C | inactive |
| Cn1c([N+](=O)[O-])cnc1COC(N)=O | inactive |
| CC1=CC[C@H]2C[C@@H]1C2(C)C | inactive |
| O=S(=O)(Oc1ccc(Cl)cc1Cl)c1ccccc1 | inactive |
| O=C(c1cc(O)c(O)c(O)c1)c1ccc(O)c(O)c1O | inactive |
| CCCCCC/C=C/CCCCCCCC(=O)O | inactive |
| CC1CC(OC(=O)c2ccccc2O)CC(C)(C)C1 (stereo not given) | inactive |
| Oc1ccc2ccccc2c1 | inactive |
| CN(C)c1cccc(O)c1 | inactive |
| c1ccc2[nH]cnc2c1 | inactive |
| CCCCC/C=C\C/C=C\CCCCCCCC(=O)OC | inactive |
